Data published in PubChem BioAssay AID1159580 (chemical genetic matrix, 2015).
Among all 5,500 compounds or so, about 2,000 (36%) were called active. About 18% were inconclusive and are not listed. Rule as the data show it: active = normalized growth mostly below about 0.91 (no sharp cut-off); inconclusive = no clear call, values can overlap the other calls; inactive = mostly above about 0.92. The list shows a part of the results.

Test: chemical genetic growth profiling, strain panel (AID 1159580);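 also: tested at 20 µM; growth read once vehicle control cultures reached saturation at 30 °C; 1 = growth at the plate median or of vehicle wells; lower values mean less growth of the strain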
Settings: growth OD

Measured: normalized growth

Nc1ccc(S(=O)(=O)Nc2ncccn2)cc1
inactive: S. cerevisiae deletion strains, locus YJR066W, strain TOR1, stronger effect = lower value 0.92 | S. cerevisiae deletion strains, locus YJR075W, strain HOC1, stronger effect = lower value 0.992 | S. cerevisiae deletion strains, locus YKL009W, strain mrt4, stronger effect = lower value 1.01 | S. cerevisiae deletion strains, locus YKL068W, stronger effect = lower value 0.989 | S. cerevisiae deletion strains, locus YKL085W, strain MDH1 (second series), stronger effect = lower value 0.996 | S. cerevisiae deletion strains, locus YKL085W, strain MDH1, stronger effect = lower value 0.996 | S. cerevisiae deletion strains, locus YKL160W, strain elf1, stronger effect = lower value 1.01 | S. cerevisiae deletion strains, locus YKL190W, strain CNB1, stronger effect = lower value 0.989 | S. cerevisiae deletion strains, locus YKR001C, strain vps1, stronger effect = lower value 1 | S. cerevisiae deletion strains, locus YKR026C, strain gcn3, stronger effect = lower value 0.966 | S. cerevisiae deletion strains, locus YKR091W, strain srl3, stronger effect = lower value 0.978 | S. cerevisiae deletion strains, locus YLL001W, strain dnm1, stronger effect = lower value 0.977 | S. cerevisiae deletion strains, locus YLL026W, stronger effect = lower value 0.999 | S. cerevisiae deletion strains, locus YLL041C, strain sdh2, stronger effect = lower value 0.997 | S. cerevisiae deletion strains, locus YLR027C, strain aat2, stronger effect = lower value 0.983 | S. cerevisiae deletion strains, locus YLR039C, strain RIC1, stronger effect = lower value 0.999 | S. cerevisiae deletion strains, locus YLR058C, strain SHM2, stronger effect = lower value 0.976 | S. cerevisiae deletion strains, locus YLR102C, strain apc9, stronger effect = lower value 0.993 | S. cerevisiae deletion strains, locus YLR113W, strain HOG1, stronger effect = lower value 0.973 | S. cerevisiae deletion strains, locus YLR221C, strain rsa3, stronger effect = lower value 0.968 | S. cerevisiae deletion strains, locus YLR258W, strain gsy2, stronger effect = lower value 0.98 | S. cerevisiae deletion strains, locus YLR262C, strain YPT6 (second series), stronger effect = lower value 0.981 | S. cerevisiae deletion strains, locus YLR262C, strain YPT6, stronger effect = lower value 0.974 | S. cerevisiae deletion strains, locus YLR268W, strain sec22, stronger effect = lower value 1.05 | S. cerevisiae deletion strains, locus YLR320W, strain mms22, stronger effect = lower value 0.982 | S. cerevisiae deletion strains, locus YLR330W, strain CHS5, stronger effect = lower value 0.994 | S. cerevisiae deletion strains, locus YLR342W, strain FKS1 (second series), stronger effect = lower value 1.01 | S. cerevisiae deletion strains, locus YLR342W, strain FKS1, stronger effect = lower value 0.992 | S. cerevisiae deletion strains, locus YLR357W, strain rsc2, stronger effect = lower value 0.939 | S. cerevisiae deletion strains, locus YLR370C, strain arc18, stronger effect = lower value 0.982 | S. cerevisiae deletion strains, locus YLR384C, strain iki3, stronger effect = lower value 0.994 | S. cerevisiae deletion strains, locus YLR418C, strain cdc73, stronger effect = lower value 0.997 | S. cerevisiae deletion strains, locus YML016C, strain PPZ1, stronger effect = lower value 0.988 | S. cerevisiae deletion strains, locus YML032C, strain rad52, stronger effect = lower value 1.01 | S. cerevisiae deletion strains, locus YML120C, strain ndi1, stronger effect = lower value 0.969 | S. cerevisiae deletion strains, locus YML124C, strain tub3, stronger effect = lower value 1 | S. cerevisiae deletion strains, locus YMR058W, strain fet3, stronger effect = lower value 1.01 | S. cerevisiae deletion strains, locus YMR078C, strain ctf18, stronger effect = lower value 0.985 | S. cerevisiae deletion strains, locus YMR125W, strain sto1, stronger effect = lower value 0.955 | S. cerevisiae deletion strains, locus YMR129W, stronger effect = lower value 0.983 | S. cerevisiae deletion strains, locus YMR205C, strain PFK2, stronger effect = lower value 0.985 | S. cerevisiae deletion strains, locus YMR223W, strain ubp8, stronger effect = lower value 0.976 | S. cerevisiae deletion strains, locus YMR231W, strain pep5, stronger effect = lower value 0.979 | S. cerevisiae deletion strains, locus YMR307W, strain GAS1, stronger effect = lower value 1 | S. cerevisiae deletion strains, locus YNL067W, strain RPL9B, stronger effect = lower value 0.99 | S. cerevisiae deletion strains, locus YNL071W, strain lat1, stronger effect = lower value 0.969 | S. cerevisiae deletion strains, locus YNL153C, strain GIM3, stronger effect = lower value 0.987 | S. cerevisiae deletion strains, locus YNL183C, strain NPR1, stronger effect = lower value 0.942 | S. cerevisiae deletion strains, locus YNL209W, strain ssb2, stronger effect = lower value 0.967 | S. cerevisiae deletion strains, locus YNL233W, strain BNI4, stronger effect = lower value 0.994 | S. cerevisiae deletion strains, locus YNL248C, strain rpa49, stronger effect = lower value 0.974 | S. cerevisiae deletion strains, locus YNL250W, strain rad50, stronger effect = lower value 1 | S. cerevisiae deletion strains, locus YNL271C, strain bni1, stronger effect = lower value 0.998 | S. cerevisiae deletion strains, locus YNL298W, strain CLA4, stronger effect = lower value 1 | S. cerevisiae deletion strains, locus YNL307C, strain MCK1, stronger effect = lower value 1 | S. cerevisiae deletion strains, locus YNL322C, strain KRE1 (second series), stronger effect = lower value 0.959 | S. cerevisiae deletion strains, locus YNR049C, strain mso1, stronger effect = lower value 0.98 | S. cerevisiae deletion strains, locus YNR052C, strain pop2, stronger effect = lower value 0.995 | S. cerevisiae deletion strains, locus YOL006C, strain TOP1, stronger effect = lower value 0.968 | S. cerevisiae deletion strains, locus YOL012C, strain htz1 1.31 | S. cerevisiae deletion strains, locus YOL147C, strain pex11, stronger effect = lower value 1 | S. cerevisiae deletion strains, locus YOR001W, strain rrp6, stronger effect = lower value 0.948 | S. cerevisiae deletion strains, locus YOR061W, strain CKA2, stronger effect = lower value 0.968 | S. cerevisiae deletion strains, locus YOR069W, strain VPS5, stronger effect = lower value 1 | S. cerevisiae deletion strains, locus YOR070C, strain gyp1, stronger effect = lower value 0.991 | S. cerevisiae deletion strains, locus YOR080W, strain dia2, stronger effect = lower value 0.972 | S. cerevisiae deletion strains, locus YOR083W, strain WHI5, stronger effect = lower value 0.964 | S. cerevisiae deletion strains, locus YOR106W, strain vam3, stronger effect = lower value 0.981 | S. cerevisiae deletion strains, locus YOR136W, strain idh2, stronger effect = lower value 0.983 | S. cerevisiae deletion strains, locus YOR144C, strain elg1, stronger effect = lower value 0.996 | S. cerevisiae deletion strains, locus YOR184W, strain ser1, stronger effect = lower value 0.994 | S. cerevisiae deletion strains, locus YOR231W, strain MKK1, stronger effect = lower value 0.978 | S. cerevisiae deletion strains, locus YOR265W, strain rbl2, stronger effect = lower value 1.02 | S. cerevisiae deletion strains, locus YOR270C, strain vph1, stronger effect = lower value 0.919 | S. cerevisiae deletion strains, locus YOR290C, strain snf2, stronger effect = lower value 0.974 | S. cerevisiae deletion strains, locus YOR316C, strain cot1, stronger effect = lower value 0.984 | S. cerevisiae deletion strains, locus YPL051W, strain arl3, stronger effect = lower value 1.01 | S. cerevisiae deletion strains, locus YPL055C, strain LGE1, stronger effect = lower value 0.939 | S. cerevisiae deletion strains, locus YPL078C, strain atp4, stronger effect = lower value 0.992 | S. cerevisiae deletion strains, locus YPL106C, strain sse1, stronger effect = lower value 0.983 | S. cerevisiae deletion strains, locus YPL240C, strain hsp82, stronger effect = lower value 0.99 | S. cerevisiae deletion strains, locus YPL241C, strain CIN2, stronger effect = lower value 0.996 | S. cerevisiae deletion strains, locus YPL256C, strain CLN2, stronger effect = lower value 0.968 | S. cerevisiae deletion strains, locus YPR119W, strain clb2, stronger effect = lower value 0.983 | S. cerevisiae deletion strains, locus YPR141C, strain kar3, stronger effect = lower value 0.983 | S. cerevisiae deletion strains, locus YPR163C, strain tif3, stronger effect = lower value 1 | S. cerevisiae deletion strains, locus YPR167C, strain met16, stronger effect = lower value 0.989 | S. cerevisiae deletion strains, strain wtn01, stronger effect = lower value 1.01 | S. cerevisiae strains, strain wild type, stronger effect = lower value 0.988
